In PubChem BioAssay AID1851 (National Center for Advancing Translational Sciences (NCATS), 2009):
Among all 16,000 compounds or so, about 4,000 (25%) were called active. Inconclusive results (about 26%) are left out. The list is a sample of the results. A number with no mark means an inactive call. Calls come from the whole dose curve; as a rule, active = well fitted curve in the direction sought with a large enough effect; inconclusive = small, poorly fitted or top-dose-only effect, or effect the other way; inactive = no such curve, though single readings can be large or run the other way.

Molecular target: Cytochrome P450 2C9 (Homo sapiens) (UniProt P11712)
Test: Cytochrome panel assay with activity outcomes
Settings: recombinant CYP, pro-luciferin dealkylation, luminescence, p450-cyp2c9; series mostly up to 57.1 µM
% is set by controls: 0 for no effect and ±100 for the full control effect.

Cytochrome P450 2C9 (Homo sapiens), sequence (P11712 whole entry, looked up): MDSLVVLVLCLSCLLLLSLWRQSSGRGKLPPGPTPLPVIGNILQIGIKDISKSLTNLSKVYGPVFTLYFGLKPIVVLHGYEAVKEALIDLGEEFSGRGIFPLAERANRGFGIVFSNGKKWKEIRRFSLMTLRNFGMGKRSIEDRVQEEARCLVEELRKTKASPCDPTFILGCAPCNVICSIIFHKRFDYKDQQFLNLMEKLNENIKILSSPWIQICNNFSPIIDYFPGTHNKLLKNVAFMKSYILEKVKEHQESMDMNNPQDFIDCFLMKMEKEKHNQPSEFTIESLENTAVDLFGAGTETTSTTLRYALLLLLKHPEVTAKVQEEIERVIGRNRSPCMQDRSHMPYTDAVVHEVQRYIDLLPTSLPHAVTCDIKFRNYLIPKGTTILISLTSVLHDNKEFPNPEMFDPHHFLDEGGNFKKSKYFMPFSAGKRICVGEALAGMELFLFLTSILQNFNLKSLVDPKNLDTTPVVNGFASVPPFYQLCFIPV

Compound | AC50 | activity, negative = inhibition
O=c1[nH]c(SCc2c(Cl)c(Cl)c(Cl)c(Cl)c2Cl)nc(=S)[nH]1 | 1.26 µM (active) | 
CC(C)n1c(O)c(/C=C2\C=Nc3ccccc32)sc1=Nc1ccccc1 | 2.51 µM (active) | 
COc1cc(/C=N/Nc2snc(SC)c2C#N)cc(OC)c1OC | 4.47 µM (active) | 
Cc1ccccc1-c1nc(Nc2ccncc2)c2ccccc2n1 |  | -3.63% [at 2.29 µM]
C[C@@H]1CCCN(CP(=O)(c2ccccc2)c2ccccc2)C1 |  | -15.6% [at 11.4 µM]
COc1ccc(C(=O)N2CCC[C@@]3(CCN(Cc4ccc(C#N)cc4)C3)C2)cc1 | inactive | 
c1ccc2sc(SCCSc3nc4ccccc4s3)nc2c1 |  | 23.1% [at 11.4 µM]
CCC/C=C(\CCC)C(NS(C)(=O)=O)c1ccccc1 (stereo unspecified) | inactive | 
CN(C(=O)c1cnc(N2CCN(c3ncccn3)CC2)c2ccccc12)c1ccc(Cl)cc1 | 5.01 µM (active) | 
COC(=O)CNC(=O)CCCCC(=O)NCC(=O)OC | inactive | 
CCCc1nnc(SCC(=O)N2CCCCC2)n1CC1CCCO1 (stereo unspecified) | inactive | 
N#CCCn1c(=O)c(-c2cccc(C#N)c2)nc2cnc(N3CCOCC3)nc21 | inactive | 
CC(=O)Nc1ccc(NC(=O)C/C(C)=N/NC(=O)C(=O)N2CCCC2)cc1 | inactive | 
O=C(c1ccco1)N1CCC2(CCN(Cc3nccs3)CC2)CC1 | inactive | 
CN(CCO)c1nc(N)c2c(N)nc3c(c2c1C#N)CC(=O)N3C1CCCC1 | 1.41 µM (active) | 
O=C(O)C1CCN(c2ncnc3ccc(-c4ccccc4C(F)(F)F)cc23)CC1 |  | 4.43% [at 2.29 µM]
CC(=O)Nc1ccc(OC[C@@H](O)CNC(C)C)cc1 | inactive | 
CCn1c(SCC(=O)N2CCOCC2)nc2oc3c(Cl)cc(Cl)cc3c(=O)c2c1=O | 3.98 µM (active) | 
CCCN(CCC)CCCNC(=O)c1ccc2c(c1)N(CC)C(=O)c1ccccc1S2=O (stereo unspecified) | inactive | 
O=C(O)C1=CC(=C(c2ccc(O)c(C(=O)O)c2)c2ccc(O)c(C(=O)O)c2)C=CC1=O | 15.8 µM (active) | 
COc1cc2cc3c4cc(OC)c(OC)cc4cc[n+]3c(C)c2cc1OC |  | 13.1% [at 25.6 µM]
N=C(N)SCCc1cnc[nH]1 | inactive | 
Cc1nc2cnc(N3CCN(C)CC3)nc2n(Cc2cccs2)c1=O | inactive | 
S=C(S)NCCCn1ccnc1 | 2 µM (active) | 

Compound | AC50 | activity, negative = inhibition
CC(=O)Oc1ccc2ccccc2c1C(NC(=O)Cc1ccccc1)c1ccc(Cl)cc1 (stereo unspecified) | 1.78 µM (active) | 
COc1ccc(S(=O)(=O)n2ccc(-c3cnc(-c4ccccc4)s3)n2)cc1 | 1.78 µM (active) | 
CO/N=C(\C(=O)N[C@@H]1C(=O)N2C(C(=O)O)=C(COC(N)=O)CS[C@@H]12)c1ccco1 |  | -0.22% [at 25.6 µM]
Cn1ncc2c(Cl)ncnc21 |  | 0.147% [at 11.4 µM]
O=C(/C=C/c1ccc(Cl)cc1)Nc1ccc(N2CCCCC2)cc1 | inactive | 
C/C(CCN1CCCCc2nc(C)c(C)cc21)=N\O[C@@H](C)CN1CCCc2nc(C)c(C)cc21 |  | -5.53% [at 11.4 µM]
O=C(O)CCCCCCCC(=O)O | inactive | 
O=C(NC1CCCCC1)c1sc(=S)n2c1[nH]c(=O)c1ccccc12 | 0.2 µM (active) | 
CCOc1ccc(NC(=O)c2ccc(Br)o2)c([N+](=O)[O-])c1 | inactive | 
CCCCCc1nc2c(C#N)c(-c3ccc(Cl)cc3)ccn2n1 | 3.55 µM (active) | 
CCOC(=O)c1cnc(-c2ccccc2)nc1Oc1cccc(Cl)c1 | 11.2 µM (active) | 
Cc1cc(C)n(-c2ccc(C(=O)Nc3cc(C(F)(F)F)ccc3N3CCOCC3)cc2)n1 | 0.0794 µM (active) | 
O=C(c1ccc([N+](=O)[O-])cc1)[C@@H](Br)[C@@H](Br)c1ccnc2ccccc12 | 3.16 µM (active) | 
Cc1ccc(C(C)C)n1C(=O)OC(C)(C)C |  | 0.745% [at 11.4 µM]
C=CCC(C(=O)OC)(C(=O)OC)c1ccc([N+](=O)[O-])cn1 | inactive | 
CCOc1ccc(N(C(C)C(=O)N/N=C(\C)c2cccc(NC(=O)c3ccccc3)c2)S(C)(=O)=O)cc1 (stereo unspecified) | 3.98 µM (active) | 
CN1C(=O)CC[C@@H]1c1cccnc1 | inactive | 
Cc1ccc(Nc2nc(-c3sc(NC(=O)c4ccc([N+](=O)[O-])cc4)nc3C)cs2)cc1 | inactive | 
O=C(OC1CCN(c2ncc(C(F)(F)F)cc2Cl)CC1)c1ccccc1 | 10 µM (active) | 
C=CCN1CCc2cc(O)c(O)cc2[C@H](c2ccccc2)C1 | inactive | 
CCCN[C@@H](C)C(=O)Nc1c(C)csc1C(=O)OC | inactive | 
CCC(=O)c1ccc2c(c1)N(CCCN(C)C)c1ccccc1S2 | inactive | 
NS(=O)(=O)c1cc(C(=O)O)c(Cl)c([N+](=O)[O-])c1Cl |  | 8.24% [at 11.4 µM]
O=C(Nc1cccc2ncccc12)c1cccc(F)c1 | inactive | 

Compound | AC50 | activity, negative = inhibition
COC(=O)C1CSC(C(=O)OC)N1C(=O)Nc1ccccc1 (stereo unspecified) | inactive | 
CS(=O)(=O)N1CCC2(CCCN(C(=O)Nc3cccc(C#N)c3)C2)CC1 | inactive | 
O=C(Nc1ccc(OC(=O)c2cccnc2)cc1)c1cccnc1 | inactive | 
Cc1ccc(C(=O)C(OC(=O)CNS(=O)(=O)c2ccccc2)c2ccccc2)cc1 (stereo unspecified) | 7.08 µM (active) | 
COC(=O)[C@@]1(Cc2ccccc2)[C@H]2c3cc(C(=O)N4CCCC4)n(CCN4CNCC4=O)c3C[C@H]2CN1C(=O)c1ccccc1 | 2 µM (active) | 
O=S(=O)(NCCNC/C=C\c1ccc(Br)cc1)c1cccc2cnccc12 | inactive | 
O=C(c1cccc(F)c1)N1CCC2(CCCN(Cc3cc(C(F)(F)F)cc(C(F)(F)F)c3)C2)CC1 | inactive | 
O=C(c1ccco1)N1CCC[C@@]2(CCN(Cc3ccccc3)C2)C1 | inactive | 
C(=N\n1cnnc1)/c1cccn1-c1ccccc1 | 5.01 µM (active) | 
CCOC(=O)c1c(NC(=S)Nc2ccccc2)sc2c1CCN(CCc1ccccc1)C2 | 0.282 µM (active) | 
C[C@@H](C(=O)Nc1ccc2ccccc2c1)[C@@H]1C[C@@]1(C)[C@@H](NC(=O)OCc1ccccc1)c1ccccc1 | inactive | 
COc1ccc2[nH]cc(CCNc3ncncc3-c3cccnc3)c2c1 |  | 0.571% [at 2.29 µM]
C[C@@](Cc1ccc(O)c(O)c1)(NN)C(=O)O | inactive | 
COc1ccc(-c2cc(C(=O)Nc3cnn(Cc4ccccc4C)c3)no2)cc1OC | inactive | 
O=C(Nc1ccccc1)N1CCC2(CC1)CCN(S(=O)(=O)c1ccccc1)CC2 | inactive | 
C=CC1=C[C@@H](O)C2OC2C12OCCCO2 (stereo partly specified) |  | 12.2% [at 11.4 µM]
CC1(O)c2ccccc2C(=O)N1CCc1ccccc1F (stereo unspecified) | 15.8 µM (active) | 
CCCCCCN1C=CC(=C/C=C(\C#N)C(=O)OCC)C=C1 | 2.24 µM (active) | 
O=C(NCCC[N+]1=CC=N[C@H]1c1ccccc1)N1CCCc2nc(-c3ccc(Br)cc3)ccc21 |  | -48.1% [at 11.4 µM]
CCN1CCN(C(=O)N[C@H](C(=O)N[C@@H]2C(=O)N3C(C(=O)O)=C(CSc4nnnn4C)CS[C@@H]23)c2ccc(O)cc2)C(=O)C1=O |  | -2.86% [at 25.6 µM]
CCOc1ccc(NC(=O)N2CCC(C(N)=O)(N3CCCCC3)CC2)cc1 | inactive | 
O=C(Nc1cccc(F)c1)N1CCCC2(CCNCC2)C1 | inactive | 
Cc1ccc(NC(=O)CSc2nnc(-c3ccncc3)o2)cc1 | 3.55 µM (active) | 
COC(=O)[C@@]1(Cc2ccc(OC)cc2)[C@H]2c3cc(C(=O)N4CCCC4)n(CCc4c[nH]c5cc(F)ccc45)c3C[C@H]2CN1C(=O)c1ccccc1 | 3.16 µM (active) | 

Compound | AC50 | activity, negative = inhibition
N#Cc1cccc(-c2cc(NCc3ccccc3)ncn2)c1 |  | 10.6% [at 2.29 µM]
C=CC[C@@H]1C=C[C@@H](O/N=C\c2ccc(C(=O)N3[C@H](c4ccc(C)cc4)[C@@H](C)CC[C@H]3C(=O)OC)cc2)[C@@H](CO)O1 | 3.98 µM (active) | 
CS(=O)(=O)N1CCC2(CC1)CN(Cc1nccs1)C2 | 10 µM (active) | 
CN[C@@H]1[C@H](O[C@H]2[C@@H](O[C@@H]3[C@@H](O)[C@@H](O)[C@@H](N=C(N)N)[C@@H](O)[C@@H]3N=C(N)N)O[C@@H](C)[C@]2(O)CO)O[C@H](CO)[C@@H](O)[C@@H]1O | inactive | 
O=C(c1ccncc1)N1CCC2(CC1)CN(c1ccc(-c3ccccc3)cc1)C2 | inactive | 
Cc1cc(C)n(CC(=O)N/N=C/c2ccco2)n1 | inactive | 
CN(C)c1ccc(-c2cncnc2NCc2ccccc2)cc1 |  | -13.6% [at 2.29 µM]
Cc1nn(C(C)C(=O)Nc2ccc(Cl)cn2)c(C)c1[N+](=O)[O-] (stereo unspecified) | 14.1 µM (active) | 
CC(=O)Nc1nnc(S(N)(=O)=O)s1 | inactive | 
Cn1c(CNC(=O)Nc2ccccc2)nnc1SCc1ccccc1 | 8.91 µM (active) | 
Cn1cccc1C(=O)N1CCC2(CCN(C(=O)Nc3ccccc3)CC2)CC1 | inactive | 
CSc1nc(Oc2ccc(=O)[nH]n2)nc(N(C)C)n1 | inactive | 
CC1=NN(c2ccccc2)C(=O)C1 | inactive | 
CC1Cc2ccccc2N1Cc1nc2cc(C(F)(F)F)ccc2c(=O)[nH]1 (stereo unspecified) | 5.01 µM (active) | 
CCCCOC(=O)Nc1ccccc1C(=O)OC | inactive | 
CC(C)(CO)[C@H](O)C(=O)NCCCO | inactive | 
CCNc1ncc2nc(-c3ccc(Cl)cc3)c(=O)n(C)c2n1 | inactive | 
CN(C)Cc1ccccc1-c1cncnc1NCc1cccnc1 |  | 11.6% [at 2.29 µM]
CCCC/C=C/C(NC(=O)c1ccc(-c2ccccc2)cc1)c1ccccc1 (stereo unspecified) | inactive | 
Cc1cc(N(CN2CCCC2=O)C(=O)c2ccc(F)cc2)no1 | inactive | 
CCn1c2ccc(Cl)cc2c2nc3ccccc3nc21 | 10 µM (active) | 
CN1CCN(c2ncnc3ccc(-c4cccc(C#N)c4)cc23)CC1 |  | 10.4% [at 2.29 µM]
C[C@H](N)C(=O)O | inactive | 
c1ccc(CNc2nc(-c3ccc4c(c3)OCO4)nc3ccccc23)cc1 |  | -26.1% [at 2.29 µM]
